# KB-V1 cytotox – kills drug-selected multidrug resistant KB-V1 cells. KB-V1 MDR cells viability, CellTiter-Glo, 72 h. Potency, µM (doses to about 46.1 µM), usual class: cytotoxic. hit rate 3.4% among 400,000. AID 1347076; further: nearly all actives have a fitted effect of over 60% in size
#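 Cytotoxicity toward P-gp-expressing KB-V1 cells was determined as loss of CellTiter-Glo luminescence after 72 h at 37 degrees C. Compounds were tested in quantitative HTS format across a concentration range, with curves fitted to normalized data.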
# KB-3-1 tox – kills parental KB-3-1 adenocarcinoma cells; KB-3-1 viability, CellTiter-Glo ATP luminescence, 72 h; Potency, µM (top dose mostly 46.1 µM), most hits filed as cytotoxic; hit rate 1.4% among 400,000; AID 1347075; further: nearly all actives have a fitted effect of over 60% in size
#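 Cells are dispensed, compounds pinned in, plates held at 37 °C for 72 h, then CellTiter-Glo is added and luminescence read after 10 minutes. Cell line: parental KB-3-1 in phenol-red-free DMEM, 10% FBS.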
# MCF10A rerep – DNA re-replication induction in MCF 10a cells | MCF 10A DNA re-replication, Hoechst nuclear intensity, 48 h | hit rate 2.9% among 350,000 | AID 624296 | Potency, µM (highest dose often 46.1 µM), hits mostly activators; further: nearly all actives have a fitted effect of over 50% in size
# SW480 rereplic – inducers of DNA re-replication in SW480 colon cancer cells. SW480 DNA re-replication, Hoechst DNA content imaging, 48 h. Potency, µM (series often up to 46.1 µM), actives largely listed as activators. hit rate 1.8% among 340,000; further: nearly all actives have a fitted effect of over 55% in size
#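 Cells (250 per well) received 23 nL compound or DMSO by pin tool and were kept 48 hr at 37 C, 5% CO2. Nuclei were then stained with Hoechst for 40 min and scanned for DNA content.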
# HT1080NT lethal – kills 2HG-producing HT-1080-NT fibrosarcoma cells. HT-1080-NT fibrosarcoma viability, CellTiter-Glo ATP luminescence, 48 h. Potency, µM (series often up to 46.1 µM), most hits filed as cytotoxic. hit rate 1.6% among 360,000;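 further: NT is the 2HG producing partner of a matched IDH1 knockdown line; nearly all actives have a fitted effect of over 55% in size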
#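 Viability by CellTiter-Glo luminescence after 48 h compound exposure at 37C of HT-1080-NT cells (750/well, RPMI, 5% FBS). % activity scaled between DMSO wells and medium-only wells, then curve-fitted and categorized by curve class.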
# HT1080 IDH1KD tx – HT-1080 IDH1 knockdown cell toxicity (counter line). HT-1080 IDH1 knockdown viability, ATP luminescence, 48 h. hit rate 2% among 360,000. Potency, µM (titrated, usually from 46.1 µM), usual class: cytotoxic
#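 Luminescent ATP read-out (CellTiter-Glo, 10 min at room temperature) after 48 h compound exposure at 37 °C gave viability of IDH1-knockdown HT-1080 cells. Activity was normalised to DMSO and cell-free wells, then fitted as concentration-response curves.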
# Hits are given with their value; i = inactive; ? = inconclusive; nt = no result given; ! = a repeat was not active; [ ] = remark or other dose. In the library only some 8% were active in any assay of this set; here they are far more common. The call rests on the fitted dose curve; in most records, active means well fitted curve in the direction sought with a large enough effect; inconclusive means small, poorly fitted or top-dose-only effect, or another doubt; inactive means no such curve, though single readings can be large; an effect the other way counts as inactive or inconclusive.
SMILES,KB-V1 cytotox,KB-3-1 tox,MCF10A rerep,SW480 rereplic,HT1080NT lethal,HT1080 IDH1KD tx
COc1ccc(N2CC(C(=O)N/N=C/c3ccc(C)cc3)CC2=O)cc1 (configuration not stated),1.5µM,1.8µM,2.3µM,5.2µM,3.3µM,2.3µM
CCOC(=O)Cn1c(=O)n(C2CCCCC2)c2nc(-c3ccc(CC)cc3)nc(C(N)=O)c21,i,8.2µM,nt,nt,nt,nt
CC(C)C(=O)N[C@H]1CCC2C3CC=C4C[C@@H](O)CC[C@]4(C)C3CC[C@@]21C (some centres not stated),i,i,i,i,i,i
O=C(CCc1ccccc1)NNC(=O)COc1ccc([N+](=O)[O-])cc1,i,i,i,i,i,i
Cc1[nH][nH]c(=O)c1C(c1ccc(-c2ccc(Cl)c(Cl)c2)o1)c1c(C)[nH][nH]c1=O,i,i,2.9µM,i,i,i
COC(=O)c1sc(N2C(=O)C(O)=C(C(=O)c3ccc(C)o3)C2c2cccs2)nc1C (configuration not stated),?,i,18µM,?,i,i
CC(C)CC(=O)c1c[nH]c(C(=O)NCCCN2CCOCC2)c1,i,i,i,i,i,i
CCC(c1ccc(O)cc1)C(CC)c1ccc(O)cc1 (configuration not stated),?,i,?,?,?,?
CCCCCCCCN1C(=O)[C@H](CC(=O)NCc2cccc(C(F)(F)F)c2)C[C@@]2(C(=O)OCC)CCC=C12,i,i,nt,nt,?,?
Cc1ccc(-n2c(=O)c(C#N)cc3c(=O)n4ccccc4nc32)cc1,i,i,?,2.1µM,i,i
O=C(CNC(=O)c1ccccc1Br)N/N=C/c1cc(Br)ccc1O,i,i,?,7.3µM,?,?
CC1CCN(c2nc3ccccc3nc2C(C#N)C(=O)OC2CCCCC2)CC1 (configuration not stated),i,i,i,i,i,i
CN(C)S(=O)(=O)N(CC(=O)Nc1ccc(C(F)(F)F)cc1)c1ccccc1,i,i,nt,nt,nt,nt
CN=c1sc2c(n1C)C(=O)c1ccccc1C2=O,?,?,8.2µM,13µM,18µM,?
COc1cc(-c2cc(C(=O)Nc3cccc(C(C)=O)c3)c3ccccc3n2)cc(OC)c1OC,20.6µM,?,?,i,i,?
O=C(N/N=C/c1ccccc1O)c1ccc2c(c1)OCO2,i,?,?,?,?,?
O=C(C[n+]1cccc2ccccc21)c1ccc(NC(=O)c2ccccc2)cc1,i,i,i,i,i,i
COc1ccc(C2SCC(=O)N2c2nc3ccccc3s2)cc1 (configuration not stated),i,i,i,i,i,i
COc1ccc(-c2ccc(CCC(=O)O)n2CC(C)C)cc1,i,?,?,9.2µM,?,?
COc1ccc(/C=C/C(=O)c2c(O)ccc3c(C)cc(=O)oc23)cc1,i,i,21µM,i,?,?
O=C(CSc1nnnn1-c1ccccc1)Nc1ccc(N2CCOCC2)c(Cl)c1,i,i,i,i,i,i
CC(=O)Nc1ccc(NC(=O)c2csc([C@H]3C[C@H](O)[C@@H](CO)O3)n2)cc1,i,i,nt,nt,i,?
Cn1c(CNC(=O)c2ccc(Cl)cc2)nnc1SCC(=O)NC1=NCCS1,i,i,i,i,i,i
Cc1cc(-n2c(SCC(=O)Nc3ccc(F)c(F)c3)nc3n[nH]c(C)c3c2=N)ccc1Cl,i,i,2.3µM,?,?,i
CC(C)C(c1nnnn1C(C)(C)C)N1CCC(Cc2ccccc2)CC1 (configuration not stated),?,i,20.6µM,i,i,i
SMILES,KB-V1 cytotox,KB-3-1 tox,MCF10A rerep,SW480 rereplic,HT1080NT lethal,HT1080 IDH1KD tx
COc1ccc(Br)cc1C(=O)Nc1cccc(NC(=O)c2ccco2)c1,9.2µM,i,i,i,i,i
Cc1cnc(NC(=O)c2ccc(F)c(S(=O)(=O)N3CCOCC3)c2)s1,18.4µM,i,i,i,i,i
O=C(CBr)N1CCc2ccccc2C(c2ccccc2)C1 (configuration not stated),i,i,i,i,26µM,21µM
Clc1ccc(CNc2nc(CN3CCOCC3)nc3scc(-c4ccccc4)c23)cc1,21µM,?,13µM,i,i,i
COC(=O)c1ccc(-n2c(C)cc(C(=O)CSc3cccc[n+]3[O-])c2C)cc1,?,i,1.3µM,i,i,i
Cc1ccc(NC(=O)[C@H](NC(=O)[C@@H]2Cc3ccccc3CN2)c2ccccc2)cc1,i,i,i,i,i,i
Cc1nn(C)cc1CNC(=O)CCC(=O)O,i,i,i,i,i,i
CS(=O)(=O)Nc1ccc(C2=NN(C(=O)c3ccco3)C(c3ccccc3)C2)cc1 (configuration not stated),16µM,i,i,i,i,i
O=[N+]([O-])c1cc(C(F)(F)F)ccc1N1CCN(S(=O)(=O)c2ccc3ccccc3c2)CC1,5.17µM,18.4µM,i,i,i,i
COc1ccccc1NC(=O)c1cccc(S(=O)(=O)N2CCCCCC2)c1,i,i,nt,nt,nt,nt
CNc1ccc(/C=C/C(=O)c2ccc3c(c2)OCCO3)cc1[N+](=O)[O-],i,i,?,i,i,i
CC1CC(C(F)F)n2nc(C(=O)Nc3sc4c(c3C#N)CCC(C(C)(C)C)C4)nc2N1 (configuration not stated),?,16µM,?,i[9.22 µM],i,i
CCOC(=O)/C=C1\SCC(=O)N1CC(=O)Nc1ccc2c(c1)CCC2,?,i,9.2µM,?,i,?
Cc1cccc(-c2ccc([N+](=O)[O-])cc2CN2CCN(c3ncc(Cc4ccccc4)cn3)CC2)c1,?,i,nt,nt,?,?
Cc1ccc(S(=O)(=O)N(C)c2ccc(OCC(=O)Nc3nc4c(ccc5ccccc54)s3)cc2)cc1,4.1µM,i,i,i,i,i
CCOC(=O)N1CCN(S(=O)(=O)c2ccc(C(=O)NNc3nc4c(C)cc(C)cc4s3)cc2)CC1,?,?,?,5.8µM,?,?
COCCNC(=O)C12CC3CC(C1)CC(c1ccccc1)(C3)C2,i,i,i,i,i,i
CCC(OC(=O)c1cccs1)C(=O)NCc1ccc2c(c1)OCO2 (configuration not stated),i,i,i,i,i,i
Cn1cc(/C=C/C(=O)c2ccccc2)c2ccccc21,?,i,?,?,i,i
Cc1ccc(Oc2nc3ccccn3c(=O)c2/C=C(\C#N)c2nc3ccccc3s2)c(C)c1,i,i,nt,nt,nt,nt
Cc1ccccc1OCc1ccc(-c2nc(C#N)c(N3CCN(C)CC3)o2)o1,i,i,nt,nt,nt,nt

# Compound activity: PubChem BioAssay, National Center for Advancing Translational Sciences (NCATS)
